Out of some 270,000 compounds screened, about 5,800 (2.1%) were called active. Another 16% or so got no clear call; they are omitted. The full list was thinned out, with actives kept by preference. Values without a mark were called inactive. Calls follow the shape of the dose curve; as a rule, active = well fitted inhibition curve with a large enough effect; inconclusive = small, poorly fitted or top-dose-only effect; inactive = flat fitted curve, though single readings scatter.
biological target: Microtubule-associated protein tau (Homo sapiens) (UniProt P10636); test: qHTS for Inhibitors of Tau Fibril Formation, Thioflavin T Binding; conditions: recombinant tau K18 P301L, heparin-induced fibrillization, ThT fluorescence; series mostly up to 57.4 µM; activity, negative = inhibition: at the top concentration; also: nearly all actives have a fitted effect of over 55% in size
Sequence (P10636 561-689 P618L limits assumed): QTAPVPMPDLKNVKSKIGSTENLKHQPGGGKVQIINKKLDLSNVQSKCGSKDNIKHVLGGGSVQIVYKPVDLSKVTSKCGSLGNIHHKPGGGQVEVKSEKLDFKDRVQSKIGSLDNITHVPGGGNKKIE
How it was run: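 ThT emission at 510 nm, taken 1 hr after adding 30 uM dye, quantifies aggregates formed when 20 uM heparin acts on human tau K18 P301L for 6 hr at 37 C.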
% is scaled to controls: 0 for no effect and ±100 for the full control effect; potency is read from the fitted curve at half-maximal effect.

SMILES	activity, negative = inhibition [%]	Potency
O=C(Nc1nc2cc3c(cc2s1)OCCO3)c1cccc(S(=O)(=O)N2CCOCC2)c1	-8.31	–
CCOc1ccc(C2C(=O)N(C3CCCCC3)CC(=O)N2CCC2=CCCCC2)cc1OC (configuration not stated)	0.595	–
O=C(CCc1cn(Cc2ccc(F)cc2)c2ccccc12)NC1CCCCC1	-4.41	–
Cc1cccc(C2=N/C(=C/c3cccs3)C(=O)O2)c1	-11.6	–
CC(C)Cn1c(=O)c2ccccc2n2c(-c3cccc(Cl)c3)nnc12	-17.1	–
Nc1nc(-c2sc3nc4c(cc3c2N)CCCC4)nc(N2CCOCC2)n1	–	3.55 µM (active)
CC1=C/C(=N\S(=O)(=O)c2ccccc2)C(C(C)C)=CC1=O	0.736	–
Cc1ccc(C(=O)N2c3ncnn3C3(CCCCC3)[C@@H]3CCCC[C@@H]32)cc1	-7.73	–
CC1CCCN(S(=O)(=O)c2ccc3[nH]c(=O)cc(C(=O)NCCc4ccc(Cl)cc4)c3c2)C1 (configuration not stated)	6.2	–
OCCC1CN(Cc2cccc(OC3CCCC3)c2)CCN1Cc1ccsc1 (configuration not stated)	-12.6	–
O=C1N/C(=C/c2cccs2)C(=O)N1Cc1ccc(F)cc1	4.61	–
CCCOc1ccc(Cn2c(O)cc(=O)[nH]c2=O)cc1	–	25.1 µM (active)
COc1ccc(N=Cc2c(O)[nH]c3ccccc23)cc1OC	–	14.1 µM (active)
CCOC(=O)c1c(NC(=S)NC(=O)c2ccco2)sc2c1CCCC2	-18	–
CCOc1cc(C(=O)Nc2nnc3n2CCS3)cc(OCC)c1OCC	1.75	–
CCCc1nn2c(=O)cc(COC(=O)c3ccc(NC(=O)COc4ccc(F)cc4)cc3)nc2s1	3.87	–

SMILES	activity, negative = inhibition [%]	Potency
CCC(=O)Nc1ccccc1-c1nc2ccccc2n(CC(=O)Nc2ccc(C)c(C)c2)c1=O	-4.76	–
Cc1c(-c2nc(-c3ccc4c(c3)OCO4)no2)nnn1-c1ccc(Br)cc1F	-17.8	–
Cc1nnc(C)n1-c1ccc(C(=O)Nc2cccc(Br)c2)cc1	-13.8	–
CCC(=O)Nc1ccc(C(=O)Nc2cccc(OC)c2)cc1	-2.56	–
CC(C)OC(=O)CN1C(=O)C(=O)c2ccccc21	-13.1	–
CC(C)(C)c1ccc(C(=O)Nc2ccc3c(c2)CCCN3C(=O)c2cccs2)cc1	-12.8	–
Cc1nc2cc(NC(=O)CSc3nc4c(C)cccc4cc3C#N)ccc2s1	-13.9	–
Cc1ccccc1CNC(=O)CCCn1nc(C)c2sc3ccccc3c2c1=O	11.6	–
CCOc1ccc(/C=N/Nc2nncc(-c3ccccc3)n2)cc1OC	–	2.24 µM (active)
CCc1ccccc1NC(=O)c1sc2nc3c(cc2c1N)CN(Cc1ccccc1)CC3	-9.56	–
CCOCCc1nn2c(=O)cc(COC(=O)CNC(=O)c3ccc(C(C)(C)C)cc3)nc2s1	-14	–
CCOc1ccc(NC(=O)c2c(NCc3cccc(OC)c3OC)sc3c2CCC3)cc1	-8.9	–
CN(C)/N=C/c1cc(Cl)cc([N+](=O)[O-])c1O	–	15.8 µM (active)
N#C/C(=C\C1=C(N2CCOCC2)C(=C\c2ccccc2)/CC1)C(=O)Nc1ccccc1F	–	3.16 µM (active)
COc1cc(CC(=O)N/N=C/c2ccccc2)c([N+](=O)[O-])cc1OC	-7.85	–
Cc1ccccc1OCCOc1ccc([N+](=O)[O-])cc1/C=N/n1cnnc1	-19.7	–

From PubChem BioAssay AID1460 (National Center for Advancing Translational Sciences (NCATS), 2008)
